According to the supplement of paper PMC11732987, “Enantioselective OTUD7B fragment discovery through chemoproteomics screening and high-throughput optimisation” (Communications Chemistry, 2025):
Unmarked numbers belong to inactive results.

Each compound was assayed against T1, VCPIP1 (UniProt Q96JH7) (assay: log2 ratio of Biotin-Ahx-Ub-VS probe labelling (fragment/DMSO); higher = less target engagement (more negative = stronger competition), active = hit call of the paper (q ≤ 0.05, log2 ratio ≤ -1)). Conditions: compound concentration: 200 uM; treatment time: 3 h.
T1 sequence (whole entry): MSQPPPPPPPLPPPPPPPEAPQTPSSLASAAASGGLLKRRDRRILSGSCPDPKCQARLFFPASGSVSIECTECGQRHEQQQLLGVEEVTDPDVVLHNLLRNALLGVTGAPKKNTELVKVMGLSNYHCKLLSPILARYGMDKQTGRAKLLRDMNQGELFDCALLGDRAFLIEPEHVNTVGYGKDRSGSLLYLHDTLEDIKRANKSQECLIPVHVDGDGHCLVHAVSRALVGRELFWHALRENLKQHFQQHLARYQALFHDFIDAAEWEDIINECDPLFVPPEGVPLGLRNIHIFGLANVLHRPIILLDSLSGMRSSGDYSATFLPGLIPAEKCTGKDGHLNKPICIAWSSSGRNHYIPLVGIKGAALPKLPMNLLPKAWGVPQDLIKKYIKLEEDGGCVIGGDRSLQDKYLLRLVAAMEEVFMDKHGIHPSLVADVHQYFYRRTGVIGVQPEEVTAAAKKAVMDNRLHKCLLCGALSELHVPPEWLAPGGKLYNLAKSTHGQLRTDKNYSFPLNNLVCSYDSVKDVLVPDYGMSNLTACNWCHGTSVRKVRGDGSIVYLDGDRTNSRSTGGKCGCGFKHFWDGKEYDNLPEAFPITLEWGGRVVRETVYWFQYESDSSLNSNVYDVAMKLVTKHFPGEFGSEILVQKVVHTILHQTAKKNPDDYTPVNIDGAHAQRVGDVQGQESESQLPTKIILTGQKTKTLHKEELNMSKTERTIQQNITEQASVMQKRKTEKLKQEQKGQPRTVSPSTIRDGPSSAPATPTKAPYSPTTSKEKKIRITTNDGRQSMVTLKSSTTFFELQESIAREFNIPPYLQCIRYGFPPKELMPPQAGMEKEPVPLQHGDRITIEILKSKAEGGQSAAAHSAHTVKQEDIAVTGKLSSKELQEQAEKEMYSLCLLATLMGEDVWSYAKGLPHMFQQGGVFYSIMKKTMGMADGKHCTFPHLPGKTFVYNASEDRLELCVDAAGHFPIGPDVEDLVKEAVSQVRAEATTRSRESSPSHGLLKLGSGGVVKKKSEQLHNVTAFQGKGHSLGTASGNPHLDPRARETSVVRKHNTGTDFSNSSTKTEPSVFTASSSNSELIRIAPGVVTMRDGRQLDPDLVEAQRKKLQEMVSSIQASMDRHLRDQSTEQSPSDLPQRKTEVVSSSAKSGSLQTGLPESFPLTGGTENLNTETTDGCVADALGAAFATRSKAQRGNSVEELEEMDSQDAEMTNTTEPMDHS
Method: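 Competitive ABPP in HEK293T cell lysate. Lysates were treated with each chloroacetamide fragment at 200 µM for 3 h, then with Biotin-Ahx-Ub-VS (0.5 µM, 1 h), NeutrAvidin-enriched and analysed by diaPASEF LC-MS/MS. Protein LFQ was median-normalised; average log2 ratio is fragment/DMSO from an unpaired t-test (n=3 treated, n=44 DMSO). Hits: q ≤ 0.05, log2 ratio ≤ -1, unique peptides ≥ 2.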

Compound	log2 ratio of Biotin-Ahx-Ub-VS probe labelling
O=C(CCl)Nc1cccc(NC(=O)c2ccccc2)c1	-2.42 (active)
O=C(CCl)NCc1ccc(N2CCOCC2)c(F)c1	-2.18 (active)
O=C(CCl)N1c2ccccc2NC(=O)C12CCCC2	-0.744
O=C(CCl)N1CCc2sccc2C1	-0.819
O=C(CCl)N1CCOC(CCc2ccccc2)C1 (stereo not given)	-2.79 (active)
O=C(CCl)N1CCC[C@@H]1c1ccon1	-0.499
O=C(CCl)NCc1cccc(N2CCCC2=O)c1	-1.04 (active)
Cc1noc(C)c1CNC(=O)CCl	-1.8 (active)
O=C(CCl)Nc1cc(Cl)ccc1C(=O)O	-0.241
COc1cc(Cl)c(C)cc1NC(=O)CCl	-1.24 (active)
CNC(=O)C1CCN(C(=O)CCl)CC1	-0.28
Cc1cccn2cc(CCNC(=O)CCl)nc12.Cl	-1.07 (active)
O=C(CCl)NC1(c2ccc3c(c2)OCCO3)CCCC1	-0.7
CCC(NC(=O)CCl)c1ccc(Cl)cc1 (stereo not given)	-0.836
Cc1cccc(N(CCC#N)C(=O)CCl)c1C	-2.23 (active)
Cc1c(NC(=O)CCl)c(=O)n(-c2ccccc2)n1C	-0.255
NS(=O)(=O)c1ccc(Cl)c(NC(=O)CCl)c1	-2.53 (active)
Cc1nc(CN2CCN(C(=O)CCl)CC2)cs1	-0.304
Cl.Cn1ncc2c1CC(NC(=O)CCl)CC2 (stereo not given)	-0.665
O=C(CCl)N1CCOCC1C1CC1 (stereo not given)	-0.493

Compound	log2 ratio of Biotin-Ahx-Ub-VS probe labelling
O=C(CCl)NCC1(c2ccccc2)CC1	-2.43 (active)
O=C(CCl)N1CCOCCC1c1ccccc1 (stereo not given)	-0.265
Cc1cnc2[nH]cc(CCNC(=O)CCl)c2c1	-1.05 (active)
CNC(=O)Cn1cc(NC(=O)CCl)cn1	-0.495
C[C@H]1CN(C(=O)CCl)CCN1C(=O)c1cnn(C)c1.Cl	-0.157
O=C(CCl)NCc1ccc(N2CCOCC2)nc1	-2 (active)
Cl.O=C(CCl)NCCc1ncc(F)cc1F	-1.69 (active)
O=C(CCl)N1CCCN(C(=O)c2ccc(Cl)cc2)CC1	-0.589
Cc1ccc(C)c(Oc2ccc(CNC(=O)CCl)cn2)c1.Cl	-1.8 (active)
Cl.O=C(CCl)NCCN1CCc2ccccc21	-1.9 (active)
CS(=O)(=O)c1ccc(NC(=O)CCl)cc1	-1.23 (active)
Cc1ccccc1OCC(=O)N1CCN(C(=O)CCl)CC1	-1.16 (active)
CC(NC(=O)CCl)c1noc(Cc2ccccc2)n1 (stereo not given)	-1.42 (active)
Cl.O=C(CCl)NC1(c2ncccn2)CCC1	-0.136
O=C(CCl)N(Cc1ccsc1)C1CC1	-0.642
Cl.O=C(CCl)NCc1cc2c(nc1O)CCCC2	-1.56 (active)
Cl.Cn1ncc2c1CCCC2NC(=O)CCl (stereo not given)	-1.7 (active)
Cc1cccc2nc(CCNC(=O)CCl)cn12.Cl	-1.77 (active)
CC(=O)Nc1ccc(NC(=O)CCl)cc1	-1.31 (active)
Cl.O=C(CCl)N1CCn2ncc(O)c2C1	-0.764
